eIF4E 4G PPI: eIF4E–eIF4G protein interaction inhibitors, primary screen, biochemical, uHTS, TR-FRET, eIF4GI fragment. Eukaryotic translation initiation factor 4E (Mus musculus) + Eukaryotic translation …. inhibition, % at 21.7 µM. TR-FRET eIF4E-eIF4GI(517-606) binding, 2 h. hit rate 0.37% among 220,000;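 active = inhibition above about 30%, limit read from the data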;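 note: 0% = full FRET control wells and 100% = background wells lacking eIF4GI fragment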
PERK inh: block of dimerizer-induced PERK translation repression, primary screen, PERK inhibitor project, CHO PERK-DD cells, SEAP luminescence, HTS. Eukaryotic translation initiation factor 2-alpha kinase 3 (Homo sapiens), Q9NZJ5. CHO PERK-DD fusion, SEAP luminescence translation reporter. inhibition, % at 5.6 µM. hit rate 0.17% among 220,000;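 active = inhibition above the mean inhibition of all tested compounds plus 3 SD, set separately per screening campaign, cut at about 2.9% in these data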;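 note: PERK kinase domain activated by AP20187 dimerizer at 100 nM; 0% = DMSO with dimerizer and 100% = rapamycin at 8.4 µM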
PABP1 MLLE inh: inhibitors of PABP1 MLLE–PAM2 peptide binding, primary screen, biochemical, fluorescence polarization, FITC-PAM2, GST-MLLE; Polyadenylate-binding protein 1 (Homo sapiens), P11940; inhibition, % at 20 µM; hit rate 0.36% among 360,000; in the data active = inhibition above about 35%, passing the limit was not always enough;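 note: plate controls were DMSO wells with GST-MLLE for no effect and wells lacking GST-MLLE protein for full effect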
eIF4H inh: human eIF4H binding inhibitors, primary screen, translation initiation inhibitor project, biochemical, uHTS, fluorescence polarization; Eukaryotic translation initiation factor 4H (Homo sapiens), Q15056; eIF4H fluorescence polarization binding assay; inhibition, % at 35 µM; hit rate 0.94% among 290,000;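 note: calls also rest on retests at 20 µM and on dose response follow-up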
PABP FP inh: PABP poly(A) RNA binding inhibitors, primary screen, biochemical, fluorescence polarization, uHTS; Polyadenylate-binding protein 1 (Homo sapiens), P11940; calls only at 35 µM; hit rate 1% among 290,000;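 note: calls also rest on retests at 20 µM and on dose response follow-up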
* = called active by the depositor; i = inactive; ? = inconclusive; / = no result given; + = active, no number. Hits are enriched below; roughly 1.6% of the tested compounds scored in any of these assays. Unless noted, the rule behind the calls is not given here.

SMILES	eIF4E 4G PPI	PERK inh	PABP1 MLLE inh	eIF4H inh	PABP FP inh
Cc1ccc(C)c(NC(=S)N2CCC(NC(=O)c3ccccc3)CC2)c1	/	/	-67	1	i
CC(C)c1ccc2nc3sc(C(=O)N4CCc5ccccc5C4)c(N)c3cc2c1	13	1	22	-2	i
Nc1ccc(/C=C/C(=O)c2cccs2)cc1	1	0	-113	65*	i
Cc1ccc(NC2=CC(=O)CC(C)(C)C2)c(N)c1	2	1	6	82*	+
Cn1c(CCNS(=O)(=O)c2ccccc2)nnc1SCc1cccnc1	/	/	11	-12	i
CS(=O)(=O)c1ccc(C(=O)Nc2ccc(N3CCOCC3)cc2)c(Cl)c1	-2	-1	-7	-8	i
O=C(NC(=S)Nc1ccccc1)c1cncc(C#Cc2ccccc2)c1	1	0	40*	-5	i
COc1ccc(NC(=S)N(Cc2ccc(C(=O)O)cc2)Cc2ccc(OC)c(OC)c2)cc1	1	0	-10	91*	+
CCCCC(=O)Nc1ccc2oc(-c3ccncc3)nc2c1	55*	1	5	9	i
COc1cc(/C=N/NC(=O)C2c3ccccc3Oc3ccccc32)ccc1O	41*	1	-27	10	i
COc1ccc(C(=O)/C=C/c2ccc(N3CCCCC3)c([N+](=O)[O-])c2)cc1	0	1	2	+	+
CCC1CCCCN1Cc1ccc(CNS(=O)(=O)c2ccc3c(c2)oc(=O)n3C)o1 (centres undefined)	0	-1	-9	55*	+
Cc1ccc(CCNS(=O)(=O)c2cc(Br)cnc2N)cc1	/	/	0	/	/
CCN(CC)C(=O)COC(=O)c1cc(-c2ccc(OC)cc2)nc2ccccc12	3	-2	-5	13	i
CC(C)CN(CC(C)C)C1=N/C(=C\c2ccco2)C(=O)N1c1ccccc1	1	1	-50	69	+
Clc1ccc2oc(-c3ccccn3)nc2c1	-4	1	-24	16*	+
COc1cc(C2Nc3cccc4cccc(c34)N2)cc(OC)c1O	14	0	17	86	i
Cc1ccc(C(=O)N/C(=C/c2ccco2)C(=O)NCCc2c[nH]c3ccccc23)cc1	-5	0	-4	-5	i
O=C(NN=Cc1c(F)c(F)c(F)c(F)c1F)c1ccc(NS(=O)(=O)c2cccs2)cc1	/	/	-1	/	/
Cc1nccc2oc(=O)c(NC(=O)c3ccc(Cl)cc3)cc12	4	1	0	-10	i
NC(=O)c1c(NC(=O)c2cccc(N3C(=O)CCC3=O)c2)sc2c1CCCCC2	/	/	16	-4	i
CCc1noc(C)c1C(=O)N1CCN(S(=O)(=O)c2c(C)c(C)cc(C)c2C)CC1	/	/	-1	/	/
COC(=O)C1=COC(OC2OC(CO)C(O)C(O)C2O)C2C1C=CC2(O)CO (centres undefined)	8	/	-1	89*	+
CCCCn1c(N)c(N(CCOC)C(=O)c2cnc(C)cn2)c(=O)[nH]c1=O	/	/	-31	/	/
CCOC(=O)c1c(NC(=O)C(Sc2ccccc2)c2ccccc2)sc(C(=O)N(C)C)c1C (centres undefined)	4	-1	16	+	+
SMILES	eIF4E 4G PPI	PERK inh	PABP1 MLLE inh	eIF4H inh	PABP FP inh
Cc1ccc(NC(=O)Nc2cc(S(C)(=O)=O)ccc2Cl)cc1	2	0	2	-10	i
C/C(=N\NC(=S)NCCc1ccccc1)c1ccc(Cl)cc1Cl	/	/	22	-9	i
CCCc1cc(C(=O)Nc2cc(Cl)ccc2O)no1	/	/	-33	8	i
CCCCCNc1nc(N2CCCC2)c2c(c1C#N)CCN(C)C2	5	-1	27	59*	+
O=C(NCC(c1ccco1)N1CCCC1)c1sc2ccccc2c1Cl (centres undefined)	/	/	-6	85*	+
O=C(C[n+]1cc(Br)cc2ccccc21)c1ccc(Cl)cc1	/	/	-28	?	?
Fc1cccc2sc(Nc3nnc(-c4ccco4)o3)nc12	5	-2	-1	61*	+
COC(=O)C(CC(=O)O)NCc1ccco1 (centres undefined)	1	1	-9	2	i
CCOC(=O)CSc1nc2c(sc(=S)n2-c2ccccc2OC)c(=O)n1-c1ccccc1OC	/	/	-10	4	i
COc1ccc(NC(=O)Nc2cccs2)cn1	/	/	18	35	i
Cc1cc(C)c(NC(=O)C2CCCN2CCOC(=O)c2cccc([N+](=O)[O-])c2)c(C)c1 (centres undefined)	-1	0	10	+	+
CCOC(CNC(=O)c1ccc2c(c1)ncn2-c1ccccc1OC)OCC	/	/	4	-2	i
Cc1cc2cc(CN3C(=O)c4ccccc4C3=O)ccc2n1C	-2	-1	48*	94	i
Nc1ccccc1Sc1nc2ccccc2[nH]1	3	0	39*	9	i
NS(=O)(=O)c1ccc(N=Nc2ccc(=O)[nH]c2O)cc1	37*	-1	-5	90*	+
CCOC(=O)N/N=C(\c1ccccc1)C(O)c1ccccc1 (centres undefined)	1	0	11	1	i
O=C(Oc1ccccc1)c1ccc(-n2cnnn2)cc1	-6	1	-11	12	i
CCOc1ccc2nc3cc(N=Nc4ccc(N)nc4N)ccc3c(N)c2c1	/	/	82*	/	/
C/C(CC(=O)Nc1ccc(C)c(Cl)c1)=N\NC(=O)c1ccncc1	2	2	4	12	i
COC(=O)C1=C(C)NC(=O)/C1=C\c1cc(C)n(-c2cccc(C)c2)c1C	4	0	-6	121	+
O=C(O)c1cccc(-n2cccc2/C=C2/NC(=O)N(c3ccc(Cl)cc3)C2=O)c1	71*	1	-6	?	?
O=C(O)c1cccnc1Sc1ccccc1Cl	1	3.2*	-19	22	i
CC(C)(C)OC(=O)N1CCC(c2cc(=O)n3[nH]cc(C(=O)NC4CCCC4)c3n2)CC1	-2	3.2*	5	-11	i
CC(C)(C)[C@H]1CCC(=O)N([C@H](CSc2ccccc2)Cc2ccccc2)CC1	/	/	16	-1	i
COc1ccc(C(=O)N[C@H](C(=O)NCc2cccs2)C(C)C)cc1	-3	0	-91	3	i
Cc1c(N=Nc2c(-c3ccc([N+](=O)[O-])cc3)[nH]n(C(N)=S)c2=O)cccc1[N+](=O)[O-]	33*	1	41*	?	+
